Screening data deposited in PubChem by several laboratories.
RAM inhibit: inhibitors of the yeast RAM network, primary screen, dse1pr::URA3 reporter, 5-FOA selection; hit rate 1.8% among 190,000; S. cerevisiae dse1pr::URA3 reporter, 5-FOA growth OD615, 2 d; analog-sensitive cbk1-as2 kinase mutant strain; inhibition, % at 50 µM; AID 868, 2007;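 active means inhibition above a set limit, 3 SD over mean compound inhibition, cut at about 8.4% in these data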;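 further: inhibition rescues growth on 5-FOA so higher OD means more RAM inhibition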
WT yeast gro inh: growth inhibition of WT strain, primary screen, mitochondrial fusion inhibitor project, WT and mutant strains, chemical genetic. hit rate 2.1% among 190,000. inhibition, % at 10 µM. mitochondrial fusion phenotypic screen; in the data active means inhibition above about 58%; tested in S. cerevisiae
CHOP inhibitor: inhibitors of CHOP promoter induction, primary screen, cell-based, unfolded protein response, luciferase reporter. CHO-K1 CHOP-promoter luciferase, tunicamycin-induced, 15-18 h. inhibition, % at 10 µM. hit rate 3.8% among 220,000. AID 2732, 2010;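 active means compounds that reduced the stress-induced luciferase reporter signal by more than about 70% of percent inhibition, limit read from the data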
Lmaj promast: Leishmania major promastigote growth inhibition, primary screen. Leishmania major promastigotes, resazurin fluorescence viability. hit rate 9% among 200,000. inhibition, % at 10 µM. AID 1063, 2008; in the data active means inhibition above about 50%;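 further: promastigotes grown with compound for 44 hours at 28 °C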
Of the large screens only hits and unclear results are named; the others gave an inactive call. In the library only some 13% were active in any assay of this set; here they are far more common.

CCOC(=O)C1(Cc2ccccc2C(F)(F)F)CCN(CCCn2cccn2)CC1	Lmaj promast 88
S=C(Nc1ccc(Cl)c(Cl)c1)NN1CCOCC1	none
CC(C)c1ccc2c(c1)CCC1C(C)(CN)CCCC21C (stereo not given)	CHOP inhibitor 102 (no result: RAM inhibit, WT yeast gro inh, Lmaj promast)
COC(=O)N/N=C/c1ccc(OS(=O)(=O)c2ccc(C)cc2)c(OC)c1	none
CC(C)Nc1nnc(SC(C)C(=O)NCc2ccc3c(c2)OCO3)s1 (stereo not given)	none
CN(C)CCOCCSc1ccc(Cl)cc1	Lmaj promast 97.5
Cc1ccc(C2NC(=O)CCC2[N+](=O)[O-])cc1 (stereo not given)	none
CC1(C)Cc2c(c(N3CCOCC3)nc3sc4c(NN)ncnc4c23)CS1	Lmaj promast 97.1
COc1ccc(-c2cc(C(=O)O)c3sc(N4CCCCC4)nc3n2)cc1OC	Lmaj promast 52
Cc1cccc(-n2c(SCc3ccc(C#N)cc3)nnc2-c2c[nH]c3ccccc23)c1	Lmaj promast 98
O=[N+]([O-])c1ccc(/C=N/Nc2ccc3ccccc3c2)o1	none
C=C(C)Cn1c(SCC(=O)O)nnc1-c1ccc(OC)cc1	none
COc1cc(/C=N/NC(=O)C2C3CCCCC32C)cc(Br)c1O (stereo not given)	none
COc1ccc(CN(Cc2cc3cccc(C)c3n3nnnc23)C(=O)N2CCOCC2)cc1	none
CCc1nc(SCCO)c2oc3ccccc3c2n1	none
O=C(COC(=O)Cc1ccc(Cl)cc1)Nc1ccccc1-c1ccccc1	none
Cc1ccc(OCC(=O)O)c(-n2nc3ccccc3n2)c1	none
O=C(O)c1ccc(/C=N/NC(=O)c2cc(-c3ccc4c5c(cccc35)CC4)n[nH]2)cc1	none
CCCCC1C2=C(CC(C)(C)CC2=O)OC2=C1C(=O)CC(C)(C)C2	none
Cc1ccc(S(=O)(=O)N2CCN(C(=O)Cc3ccc4c(c3)OCCO4)CC2)cc1C	none
CCCCN(CCCC)CP(=O)(c1ccccc1)c1ccccc1	CHOP inhibitor 73
CCN1CCN(C(=O)c2cc3c(-c4ccc(Cl)cc4)nn(C)c3s2)CC1	Lmaj promast 52
Cc1nc(-c2ccccn2)nc(SCC(=O)c2ccccc2)c1Cl	none (no result: RAM inhibit, WT yeast gro inh, Lmaj promast)
CCOC(=O)N1CCc2c(sc(NC(=O)CN(CC)CC)c2C#N)C1	none (no result: RAM inhibit, WT yeast gro inh, Lmaj promast)
Cn1c(=O)c2c(ncn2CC(COCc2ccc(Cl)cc2)OCc2ccc(Cl)cc2)n(C)c1=O (stereo not given)	Lmaj promast 100.2
CCN(CC)CCNC(=O)c1ccc(-n2c(C)cc3c2CCCC3=O)cc1	none
Oc1ccc(N=Cc2ccc(O)c(O)c2)cc1	Lmaj promast 100 (no result: CHOP inhibitor)
CC(NC(N)=O)C(=O)Nc1ccc(Cl)c(S(=O)(=O)Nc2ccc(Cl)cc2)c1 (stereo not given)	none
CCN(CC)c1ccc(NC2CC(=O)N(CCc3ccc(OC)cc3)C2=O)cc1 (stereo not given)	none (no result: RAM inhibit, WT yeast gro inh, Lmaj promast)
Cn1ccc(NC(=O)Nc2cccc([N+](=O)[O-])c2)n1	none
O=C(N/N=C\c1ccc([N+](=O)[O-])o1)C1COc2ccccc2O1 (stereo not given)	Lmaj promast 100.0
CC(NC(=O)CCl)c1ccc(Cl)c(Cl)c1 (stereo not given)	Lmaj promast 62.7
Nc1nonc1C(=O)NCCN=Cc1ccccc1O	none
C=CCn1c(-c2ccc(C)cc2)nc2ccccc21	Lmaj promast 87
CN(CCN1CCOCC1)Cc1nc(-c2ccccc2)no1	Lmaj promast 90.2
O=C1c2cccc3c(N4CCCCC4)ccc(c23)C(=O)N1c1ccccc1O	none
COc1ccc(N(CC(O)Cn2c(C)nc3ccccc32)S(=O)(=O)c2ccccc2)cc1 (stereo not given)	none
COc1ccc(/C=N/NC(=O)c2cccc([N+](=O)[O-])c2)cc1OC(=O)c1ccccc1	none
N#Cc1c(NC(=O)C2CC(c3ccccc3O)=NO2)sc2c1CCC2 (stereo not given)	none
CC1=CN2C(=N)/C(=C\c3cn(CCCOc4ccccc4)c4ccccc34)C(=O)N=C2S1	none
c1ccc(-c2oc3ncnc(NCCCn4ccnc4)c3c2-c2ccccc2)cc1	WT yeast gro inh 73, Lmaj promast 100
Cc1cc(Cl)c(S(=O)(=O)Nc2ccccn2)cc1OCC(N)=O	none
Cc1ccccc1OCCCSc1nc2ccccc2[nH]1	WT yeast gro inh 62
CC1CCC(N2CCN(S(C)(=O)=O)CC2)CC1 (stereo not given)	Lmaj promast 89
C=CCn1c(SCCCc2ccccc2)nc2c1c(=O)[nH]c(=O)n2C	CHOP inhibitor 77
COC(=O)c1c(NC(=O)CCC(=O)O)sc2c1CCCCC2	none
Cc1cc(Cl)ccc1OCC(O)CN1C(C)CCCC1C (stereo not given)	Lmaj promast 91
CCN(CC)S(=O)(=O)c1ccc(/C=C/C(=O)Nc2ccc(F)cc2F)cc1	Lmaj promast 56.5
CCOC(=O)c1nc(-c2ccc(OC)c(OC)c2)cnc1C#N	none
O=C1C2C3c4ccccc4C(c4ccccc43)C2C(=O)N1c1cccnc1 (stereo not given)	Lmaj promast 51
O=C(COC(=O)CCc1ccc(S(=O)(=O)N2CCOCC2)cc1)NCc1ccc(Cl)cc1	none
COc1ccc2o/c(=N\O)c(C(=O)Nc3ccccc3OC)cc2c1	Lmaj promast 97
O=C(c1cccc(S(=O)(=O)N2CCc3ccccc32)c1)N1CCN(c2ccccn2)CC1	none
CC(C)CNc1nnnc2c1sc1nc(N3CCOCC3)c3c(c12)CC(C)(C)SC3	none
O=C(COC(=O)c1cc(=O)[nH]c(=O)[nH]1)NCc1ccccc1	none
Oc1nc(Nc2cccc(Cl)c2)sc1/C=C1\C=Nc2ccccc21	WT yeast gro inh 78.5, CHOP inhibitor 78.8
CC1(C)Cc2c(c(-c3ccco3)nc3sc4c(NCC5CCCO5)ncnc4c23)CO1 (stereo not given)	CHOP inhibitor 95
Cn1c(=O)n(C)c2cc(NC(=O)c3cccc([N+](=O)[O-])c3)c(Br)cc21	Lmaj promast 59.8
CC(=O)Nc1ccc2nc3c(=O)n(C)c(=O)n(C)c3nc2c1	none (no result: RAM inhibit, WT yeast gro inh, Lmaj promast)
C=CCc1cccc2cc(C(=O)N(CC)CC)c(=O)oc12	none
CN(CC1CCCO1)S(=O)(=O)c1ccc(C(=O)Nc2nccs2)cc1 (stereo not given)	none (no result: RAM inhibit, WT yeast gro inh, Lmaj promast)
CC1=CC2=NC(=O)/C(=C\c3cccn3CCOc3ccccc3)C(=N)N2O1	none
O=C(c1ccccc1)c1nnc(-c2ccncc2)o1	WT yeast gro inh 71.5
CCN(CC)c1ccc2cc(C(N)=O)c(=O)oc2c1	none
COc1ccccc1N(CC(O)COc1ccccc1C)S(=O)(=O)c1ccccc1 (stereo not given)	RAM inhibit 9.7
CCc1cccc(NC(=O)CCS(=O)(=O)c2cccc3nonc23)c1	CHOP inhibitor 83
O=C(CSc1nnc(Cc2ccccc2)n1Cc1ccco1)NC12CC3CC(CC(C3)C1)C2	CHOP inhibitor 72
Cc1cc2nc(SCCOC(=O)Nc3cccc(Cl)c3)nc(C)c2cc1C	none
Cn1nc(C(=O)OCC(=O)Nc2ccc3ccccc3c2)c2ccccc2c1=O	none
C=CCCc1ccc(C#N)c(SCc2c(C(=O)OCC)c3cc(OC(C)=O)c(Br)cc3n2C)n1	CHOP inhibitor 71.9, Lmaj promast 63.7
Cc1ccc(Nc2nnc(SCC(=O)Nc3ncc(C(F)(F)F)cc3Cl)s2)cc1	CHOP inhibitor 74
